# Laboratory results as given in the supplement of paper PMC6555819.
# System: THRa homodimer (NR concentration 90 nM)
# Assay: PBM binding z-score (relative to random genomic background probes); higher = stronger binding; sequences stand for … in GC…GCGATTGACAGCGTAGAATGAAGG
# Outline: (§1)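 Regression normalization was applied to scanned fluorescence from custom Agilent 4×180K protein-binding microarrays. Before scanning, arrays were incubated 1 h with ligand-free nuclear receptor dimers, and binding was detected with antibodies against each partner (one per run). Binding z-scores use the random background probes as reference.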
row,Sequence,PBM binding z-score
1,CCTACTGTGCCAAAGGTCATTGATTCCAATGCTC,1.72
2,GGAACGAGGGCACAGTTGATAGCATCTGTCGACG,-0.317
3,AGAATGAGGTTATACGTTGATCAGGGAAGAAAGT,0.901
4,ATCTGTAGGTTACATCCGGGTCATTCAGGCTATG,2.84
5,TCCATTAGTTGATTAGGGCAACCGAAACAGCGGA,0.498
6,CCTAGCAGGCCAATCTGGGTCGCTCAAGGCTTGA,-0.707
7,ACTATTAGTTGAGACGAGGCCAACCGATAGGTTG,0.433
8,TAGCCTAGGTCAGAGCGGGCCAGTATACGCTATA,-0.121
9,CCTCGGAGGACAAAAGGTCAGAGCTGTCCGCTTT,0.53
10,GCTGCTAGGTCAGGTTGGTCAGCTAGCGGGTACG,0.421
11,CGTCCAAGGTCAGAGAGGTCAGTTAATGCCGAGT,2.8
12,AGAACGAGGGCAATGAGTTGACAGCACGGGTGGC,-0.211
13,TCATATAGGAAATACAGGTGAAAGTCGGCATCTA,0.299
14,TCGAGTACGTTAGGGGCATTCAGAATGGCGTCGA,-0.622
15,CCGACTGGGGCAAGGATACCATAACGCACAGCCA,0.154
16,TCTGTTAGTTGAAGGGCAACCGACGAGTCCGTTT,0.0955
17,ATCTCTAGGTAAGACTAAGTTCAGTGAAGAACGC,0.876

# System: VDR homodimer (NR concentration 270 nM)
# Assay: as above
# Outline: as §1
row,Sequence,PBM binding z-score
1,TCTATTAGTTAAAGGGCAACCGACGAGTCCGTTT,1.77
2,AGAACGAGGGCACGCTTAGTTGATAGCAGAGTAG,0.561
3,AGAATGAGGTTACCAAAGATCTGGGAAACGCTTG,0.122
4,TGTCAAAGTTCAACGGTAACGTAAGTATCCACAC,3.5
5,TTACCAAGGTGAAAGATCGTTGATGCACGCCTTG,-0.339
6,CGAACTAGGTCATCCAGGACAGTGTATACATTGA,2.4
7,TCTTGTAGATCTAAGGTTAAGAAAGCCGAAGCCT,-0.0148
8,TCTATAAGTTGAAGGGCAACCGACGAGTCCGTTT,1.57
9,AGAACGAGGGCACCCTGAGTTGATAGCAGAGTAG,1.36
10,GCTAGTTGGTCAGTGAAAGGTCACACACCGGTCG,1.73
11,TCTAGAAGGCCAGAGGGTCACTCAAGAGGTACGG,0.435
12,TCATATTGGTAAACAGGTGAAAGTCCGTAAGTTA,0.487
13,CCTCGGAGGACAACAGGAGGTCAGAGATGCCAGA,1.41
14,GCGATTGGGGCATCAGCAGGTTACCATAACTTAA,-0.374
15,CCTTACGGGTCACTGACAGGTTATAGCCTTTGGA,1.14
16,TTACCAAGGAGAGCTGAGGTCGTTGATCCAACTC,2.11
17,AGTCAAAGTCCATCTAGGTAACGTAAGATATGCT,0.572
18,CTAACGAGGGCATGAGTTGATAGCAAATGCCGAT,1.43
19,CCGAGTAGGTTATTGGGCATTCAGGCAACGGTGA,0.256
20,CCGACTGGGGCATGAGGTTACCATAAGCCAGCCC,-0.0736

row,Sequence,PBM binding z-score
1,ATCGAAAGATCGAGGTGAGTATAGAGAAAGGGAA,-0.151
2,TATACCGGGTCAAAGGCCAGAGTACGAATGTCGA,1.98
3,CCTACTGTGCCAAAGGTCATTGATTCCAATGCTC,3.37
4,GGAACGAGGGCACAGTTGATAGCATCTGTCGACG,0.774
5,AGAATGAGGTTATACGTTGATCAGGGAAGAAAGT,1.5
6,ATCTGTAGGTTACATCCGGGTCATTCAGGCTATG,2.67
7,TCCATTAGTTGATTAGGGCAACCGAAACAGCGGA,0.246
8,CCTAGCAGGCCAATCTGGGTCGCTCAAGGCTTGA,-0.559
9,ACTATTAGTTGAGACGAGGCCAACCGATAGGTTG,0.394
10,TAGCCTAGGTCAGAGCGGGCCAGTATACGCTATA,-0.402
11,CCTCGGAGGACAAAAGGTCAGAGCTGTCCGCTTT,0.674
12,GCTGCTAGGTCAGGTTGGTCAGCTAGCGGGTACG,-0.146
13,CGTCCAAGGTCAGAGAGGTCAGTTAATGCCGAGT,6.29
14,AGAACGAGGGCAATGAGTTGACAGCACGGGTGGC,2.89
15,TCATATAGGAAATACAGGTGAAAGTCGGCATCTA,0.241
16,TCGAGTACGTTAGGGGCATTCAGAATGGCGTCGA,5.05
17,CCGACTGGGGCAAGGATACCATAACGCACAGCCA,-0.376
18,TCTGTTAGTTGAAGGGCAACCGACGAGTCCGTTT,1.67
19,ATCTCTAGGTAAGACTAAGTTCAGTGAAGAACGC,2.25
